These results are taken from PubChem BioAssay AID651644 (National Center for Advancing Translational Sciences (NCATS), 2012).

The whole screen tested about 360,000 compounds, of which about 750 (0.21%) were called active. Inconclusive results (about 2%) are left out. The list comes from a sample in which actives are over-represented; it also holds similar structures and randomly drawn compounds. Unmarked numbers belong to inactive results. The call rests on the fitted dose curve; in most records, active means well fitted falling curve with a large enough effect; inconclusive means small, poorly fitted or top-dose-only effect; inactive means no such curve, though single readings can be large or run the other way.
On the % scale 0 is the no-effect control and ±100 the full control effect.

The experiment in a line: qHTS Assay for Inhibitors of the HIV-1 protein Vpr. Further: nearly all actives have a fitted effect of over 50% in size. Conditions: S. pombe RE007 Vpr strain, BacTiter-Glo ATP luminescence, 24 h; series mostly up to 92.2 µM; activity change, negative = less growth: at the top concentration. The source says:
Human immunodeficiency virus type 1 (HIV-1), the causative agent of AIDS, contains a protein called viral protein R (Vpr) that plays an important role in the viral life cycle and the pathogenesis of HIV-1.
These Vpr specific activities include cytoplasmic-nuclear shuttling, induction of cell cycle G2 arrest and cell killing. The cytoplasmic-nuclear shuttling is believed to participate in nuclear transport of the proviral integration complex (PIC). The cell cycle G2 arrest induced by Vpr is thought to suppress human immune functions by preventing T cell clonal expansion and to provide an optimized cellular environment for maximal levels of viral replication. In addition, Vpr induces apoptosis, which may contribute to the depletion of CD4 T cells in HIV-infected patients. Since the Vpr-specific activities have been linked to such clinical manifestation of AIDS as activation of viral replication, suppression of host immune responses and depletion of CD4+ T-lymphocytes, identification of new molecular probes that can inhibit the Vpr activities could potentially provide a new approach to reduce Vpr-mediated detrimental effects in HIV-infected patients, and thus prolong patient's lives. Currently, there are no anti-Vpr drugs.
A fission yeast (Schizosaccharomyces pombe) model system for the Vpr studies has been developed which measures HIV-1 Vpr-induced cell death. This assay will be used for to screen the NIH Molecular Libraries Small Molecule Repository (MLSMR) identify small molecule HIV-1 Vpr inhibitors.
NIH Chemical Genomics Center [NCGC]
NIH Molecular Libraries Probe Centers Network [MLPCN]
Assay Submitter (PI): Richard Zhao, University of Maryland
The fission yeast RE007 strain was used, which carries a single integrated copy of HIV-1 vpr gene in the yeast chromosome. The starting culture was frozen stock 100ul of yeast RE007 in 150ml of *PMG+AL medium, Incubation in 30 degree plus 99% humidity for 18 hours. Next day dispensed 2.5ul of PMG+AL medium in each well to 1536 well white solid plate, then 23nL compound were delivered to each well using a pin tool. Check OD for overnight culture and add cell density at 0.01 for each well, incubation in 30 degree plus 99% humidity for 24 hours. After add 5 ul of *BacTiter/Glo detect reagent to each well at room temperature for 5 minutes then to red out results with Viewlux CCD camera.
On the technique in general: qHTS replaces the single test concentration by a dilution series.
Take `COc1ccc(C(=O)C(OP(=O)(OC)OC)c2ccccc2OC)cc1` (configuration not stated): the “activity change, negative = less growth” value is -2.08%.

With `C=CS(=O)c1sc(Cl)c(N2CCOCC2)c1[N+](=O)[O-]` (configuration not stated), the Potency is 12.6 µM (active).

For `Cc1ccc(S(=O)Cc2ccc(C(=O)N3CCN(C4CCCCC4)CC3)o2)cc1` (configuration not stated), the “activity change, negative = less growth” value was 7.22%.

`COCCCNC(=O)C1CCN(c2ccc(N3CCOCC3)nn2)CC1`: the “activity change, negative = less growth” value was -8.78%.

With `CC(C)(C)S(=O)N1Cc2cc(C(=O)NCCCN3CCOCC3)nc(-c3cccc(-c4cc5ccccc5o4)c3)c2[C@H]1CCO` (some centres not stated), the “activity change, negative = less growth” value is -1.2%.

As for `CCOC(=O)c1ccc(-n2c(C)nc3c(cnn3-c3ccccc3C)c2=O)cc1`, the “activity change, negative = less growth” value was -1.39%.

As for `CCC1Nc2ncnc(N3CCN(c4ccccc4)CC3)c2N(Cc2ccc(Cl)cc2)C1=O` (configuration not stated), the “activity change, negative = less growth” value was -10.5%.

Regarding `Cc1ccc2cc3cc(C(=O)N4CCCCCC4)oc3nc2c1`, the “activity change, negative = less growth” value was -12.2%.

In the case of `COc1ccc(N=C2C=CC(=O)O2)cc1`, the Potency is 8.91 µM (active).

Take `O=C(CN1CCc2cc3c(cc2C1)OCCCO3)Nc1ccccc1`: the “activity change, negative = less growth” value was 4.55%.

Take `NNC(=O)C1CCCn2c1nc1sc3c(c1c2=O)CCCC3` (configuration not stated): the “activity change, negative = less growth” value was 12%.

In the case of `Cc1cc(C)c2c(n1)sc1c(=O)n(-c3ccccc3)c(=O)[nH]c12`, the “activity change, negative = less growth” value is -0.636%.

On to `COc1cccc(CN2CCNC(=O)C2CC(=O)N(C)CCc2ccccn2)c1` (configuration not stated), for which the “activity change, negative = less growth” value was -1.12%.

As for `O=C(O)COc1ccc(/C=N/O)cc1Br`, the “activity change, negative = less growth” value was 3.56%.

In the case of `COc1ccc(-c2cc(C3CCN(c4ncccc4[N+](=O)[O-])CC3)[nH]n2)cc1`, the “activity change, negative = less growth” value was 12%.

In the case of `S=C(Cc1ccc(Cl)cc1)N1CCOCC1`, the “activity change, negative = less growth” value was -11.5%.

Consider `CN(C)CCOC(=O)C(c1ccccc1)C1(O)CCCC1` (configuration not stated), for which the “activity change, negative = less growth” value is 0%.

In the case of `CCN(CC)S(=O)(=O)c1ccc(Cl)c(C(=O)NCCN2CCOCC2)c1`, the “activity change, negative = less growth” value was -8.37%.

Consider `Cc1ccc(C)c(-n2cc(CN3CCN(C(=O)c4ncn[nH]4)CC3)c(-c3ccccc3)n2)c1`, for which the “activity change, negative = less growth” value is 2.12%.

On to `Cc1ccc(CN(Cc2cccnc2)C(=S)Nc2cc(Cl)ccc2C)cc1`, for which the “activity change, negative = less growth” value is -11%.

On to `COC(=O)/C=C\C(=O)Nc1cccc([N+](=O)[O-])c1`, for which the Potency is 7.94 µM (active).

With `COc1ccc(NC(=O)c2cccc(Cl)c2)c[n+]1[O-]`, the “activity change, negative = less growth” value is -16.9%.

Turning to `CCOC(=O)c1ccc(N2C(=O)CC(Sc3nc(O)c(CC)c(=O)[nH]3)C2=O)cc1` (configuration not stated), the “activity change, negative = less growth” value is -7.6%.

With `CCC(c1nnc(SCC(=O)NNC(=O)c2ccccc2)n1Cc1ccccc1)N(C)C` (configuration not stated), the “activity change, negative = less growth” value was 4.7%.

For the compound `COc1ccc(C2(C)NC(=O)N(CC(=O)c3ccc4c(c3)OCO4)C2=O)cc1` (configuration not stated), the “activity change, negative = less growth” value is 2.95%.

Regarding `Cc1nnsc1C(=O)Nc1cccc(Cl)c1C`, the “activity change, negative = less growth” value is -7.71%.

For the compound `Cc1c(C(=O)NCCN(C)C)oc2ccc(S(=O)(=O)N3CCCC3)cc12`, the “activity change, negative = less growth” value was -6.44%.

With `O=C(NCCc1ccccn1)c1cccnc1Oc1ccc(Cl)cc1`, the “activity change, negative = less growth” value is 2.12%.

As to `O=P(c1ccc2c(c1)OCCO2)(N1CCOCC1)N1CCOCC1`, the “activity change, negative = less growth” value was -6%.

Consider `CC1(C)C(c2cccs2)=[N+]([O-])C2(CCCCC2=O)N1O` (configuration not stated), for which the “activity change, negative = less growth” value was 2.59%.

Turning to `COc1cc(/C=N/NC(=O)Nc2ccccc2)ccc1OCCOc1ccccc1C`, the “activity change, negative = less growth” value was 12.1%.

With `CCCNC(=O)c1ccccc1NC(=O)CSCc1ccc(OC)cc1`, the “activity change, negative = less growth” value is -1.72%.

For the compound `O=C(O)c1ccc(NN=CC2=C(N3CCOCC3)/C(=C/c3ccccc3)CC2)cc1`, the Potency is 35.5 µM (active).

Regarding `Cc1[nH]nc(SCC(=O)NCC(C)C)c1[N+](=O)[O-]`, the “activity change, negative = less growth” value is 7.56%.

As to `CC1Cc2ccccc2N1C(=O)c1cc2sccc2n1Cc1ccccc1` (configuration not stated), the “activity change, negative = less growth” value was 9.42%.

As for `O=C(Nc1ccccc1)c1nnsc1S(=O)(=O)c1ccc(Cl)cc1`, the Potency is 6.31 µM (active).

As to `Cc1cccc(C)c1NC(=O)Nc1ccccc1-n1ccnc1`, the “activity change, negative = less growth” value was -10.5%.

Take `O=C(Nc1cccc2ccccc12)NC1CC1`: the “activity change, negative = less growth” value was -17%.

As to `CSCCC(NS(=O)(=O)c1ccc2c(c1)oc(=O)n2C)C(=O)NC1CCCc2ccccc21` (configuration not stated), the “activity change, negative = less growth” value is 5.96%.

Consider `CCCCc1c(O)nc2n(c1=O)CCS2`, for which the “activity change, negative = less growth” value is -2.61%.

Turning to `CN(C)CC1Oc2ccccc2OC1(O)c1ccccc1` (configuration not stated), the Potency is 10 µM (active).

Take `COc1ccc(N2CCN(C3CC(=O)N(c4ccc5c(c4)OCCO5)C3=O)CC2)cc1` (configuration not stated): the “activity change, negative = less growth” value was 13.6%.

On to `O=C(/C=C/c1ccc(Cl)cc1)Nc1ccc(Br)cn1`, for which the “activity change, negative = less growth” value is -16.9%.

On to `Cc1ccc(S(=O)(=O)N(CC(O)CN2C(=O)NC(C)(C)C2=O)c2cccc([N+](=O)[O-])c2)cc1` (configuration not stated), for which the “activity change, negative = less growth” value was 51.3%.

On to `CCCCCCCCCCCCn1ccc(=N)cc1`, for which the Potency was 11.2 µM (active).

`Cc1noc(C)c1S(=O)(=O)N(C)C[C@H]1Oc2ccc(NC(=O)C3CC3)cc2C(=O)N([C@H](C)CO)C[C@@H]1C`: the “activity change, negative = less growth” value is 12.5%.

Regarding `CC(=O)Nc1ccc(/C=N/Nc2ccc(C(=O)c3c(C)cc4ccccn34)cc2[N+](=O)[O-])cc1`, the “activity change, negative = less growth” value is 5.89%.

As to `Oc1ccccc1CNc1ncc(Br)cc1Br`, the Potency is 35.5 µM (active).

Consider `O=C(Cn1nnc2ccccc2c1=O)Nc1cc(C(F)(F)F)ccc1N1CCOCC1`, for which the “activity change, negative = less growth” value was 1.55%.

Take `COc1ccccc1N1CCN(S(=O)(=O)c2ccc3c(c2)NC(=O)CS3)CC1`: the “activity change, negative = less growth” value was -1.45%.

For the compound `CCN(C(=O)COC(=O)/C=C/c1nc2ccccc2s1)C1CCS(=O)(=O)C1` (configuration not stated), the “activity change, negative = less growth” value is -22.5%.

Regarding `CC(=O)c1ccc(N2Cc3ccccc3C2)cc1`, the “activity change, negative = less growth” value is -0.524%.
